# Source: PubChem BioAssay
# HSP90 refold inh = HSP90 inhibitors, primary screen, cell lysate, luminescence; Rabbit reticulocyte lysate, luciferase refolding luminescence, 3 h; Heat shock protein HSP 90 (rabbit reticulocyte lysate; luciferase refolding); inhibition, % at 5.6 µM; hit rate 0.91% among 290,000;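 active = inhibition above the screen-wide mean plus 3 SD, computed separately per campaign, cut at about 16% in these data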;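 note: 0% = DMSO wells and 100% = 60 µM geldanamycin wells; inhibitors lower the luminescence because luciferase stays unfolded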
# HSF1 inh = HSF1 inhibitors in luciferase reporter cells, primary screen, cell-based, NIH3T3, luminescence; hit rate 0.77% among 300,000; activity change, negative = inhibition, % at 7.5 µM (by protocol); NIH3T3-HGL HSE-luciferase, MG132-induced, luminescence 8 h; hits give low values; AID 2098, 2009;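 active = more than half of replicate wells show activity change below -50%, luminescence cut by over half; inconclusive = some wells, but at most half, below -50%; inactive = no replicate well below -50%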;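 note: luciferase reports HSF-1 transcriptional activity via heat shock element; 0% = median of DMSO wells and -100% = zero luminescence signal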
# SMARCA2 activ = SMARCA2 (BRM) function activators, primary screen, cell-based, luminescence, high throughput; MG213 cells, MMTV-luciferase reporter, dexamethasone, overnight; activation, % at 9.1 µM; hit rate 1% among 370,000; AID 652017, 2013; in the data active = activation above about 7.8%;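 note: 0% = vehicle wells and 100% = reference activator wells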
# AI-2 QS mod = Vibrio harveyi AI-2 quorum sensing modulators, primary screen, JMH597 strain, luminescence/OD600 ratio; Vibrio harveyi JMH597 AI-2 luminescence/OD600 ratio, 9 h; hits give low values; strain lacks LuxN and CqsS sensors; 0 = neutral-control median; activity change, % at 7.5 µM; hit rate 0.4% among 300,000; in the data active = activity change below about -75%, passing the limit was not always enough; inconclusive = no clear call, values can overlap the other calls;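 note: luminescence divided by OD600 gain over 9 h not by final OD600 alone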
# PG9 Ab binder = binders of HIV-1 gp120 antibody PG9, primary screen, biochemical, TR-FRET; HIV-1 gp120 / PG9 antibody interaction; TR-FRET gp120-PG9 antibody binding; inhibition, % at 6.7 µM; hit rate 0.43% among 360,000; in the data active = inhibition above about 8.5%
# FXN GAA850 act = FXN promoter activators, primary screen, cell-based, luciferase luminescence, HEK293 lucGAA850; HEK293 lucGAA850 FXN promoter luciferase reporter, 24 h; percent of 10 µM SAHA response; activation, % at 6 µM; hit rate 0.56% among 360,000;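 active = activation above the average of all compounds screened plus 3 SD, cutoff fixed separately per campaign, cut at about 7.5% in these data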;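 note: 0% = DMSO wells and 100% = 10 µM SAHA wells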
# JMH597 growth = Vibrio harveyi growth inhibition, confirmation, counter-screen for AI-2 quorum sensing project, JMH597 strain, OD600 absorbance. 9 h; lacks LuxN and CqsS sensors. growth inhibition, % at 7.5 µM. shares compounds with AI-2 QS mod. hit rate 1% among 750;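 active = every replicate shows growth inhibition above 50%; inconclusive = at least half, but not all, replicates pass that cutoff; inactive = fewer than half of replicates pass it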
# BB721 lum counter = luminescence inhibition in constitutive-on V. harveyi, confirmation, counter-screen for LuxS inhibitor project, strain BB721, luminescence readout; Vibrio harveyi BB721 luminescence, 9 h; hit rate 95% among 750; shares compounds with AI-2 QS mod; inhibition, % at 7.5 µM;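 active = inhibition above about 80% in every replicate, not just on average, limit read from the data; inconclusive = at least half of replicates past the limit, but not all; inactive = fewer than half of replicates past the limit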
# BB721 growth rt = growth inhibition of V. harveyi BB721, confirmation, cytotoxicity control for AI-2 quorum sensing inhibitors, strain BB721, absorbance OD600 | Vibrio harveyi BB721 growth, 9 h | growth inhibition, % at 7.5 µM | hit rate 3% among 750 | shares compounds with AI-2 QS mod;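 active = every replicate shows growth inhibition above 50%; inconclusive = at least half but not all replicates above 50% inhibition; inactive = under half of replicates above 50% inhibition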
# AI-2 QS JMH597 = Vibrio harveyi AI-2 signaling luminescence modulation – JMH597 strain, confirmation | Vibrio harveyi JMH597 AI-2 quorum sensing luminescence, 9 h; luxN and CqsS knockout, AI-2 only | AID 2736, 2010 | shares compounds with AI-2 QS mod | inhibition, % at 7.5 µM | hit rate 97% among 750;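 active = every replicate shows more than 75% inhibition of signal versus neutral control wells; inconclusive = half to three quarters of replicates exceed 75% inhibition; inactive = fewer than half of replicates exceed 75% inhibition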
# * marks the source's active call; other numbers are inactive results; ? = inconclusive; . = no result given. In the library only some 3.4% were active in any assay of this set; here they are far more common.
SMILES,HSP90 refold inh,HSF1 inh,SMARCA2 activ,AI-2 QS mod,PG9 Ab binder,FXN GAA850 act,JMH597 growth,BB721 lum counter,BB721 growth rt,AI-2 QS JMH597
COc1cccc(CNC(=O)[C@H]2CCCN2C(=O)[C@H]2CCCN2C(=O)c2ccc(C)c(C)c2)c1,.,.,1.1,.,-0.8,.,.,.,.,.
CC(=O)c1c(C)[nH]c(C(=O)Nc2nc(-c3ccc(Cl)cc3)cs2)c1C,-5.2,9.3,0.1,20.6,-1.5,0.3,.,.,.,.
CCOC(=O)CNc1ccc(C(=O)OCC)cc1[N+](=O)[O-],-2.0,-0.5,-2.9,2.4,-0.7,2.1,.,.,.,.
CCCCC1=CC2=C(c3ccco3)C(=O)C(C)(OC(=O)c3ccc(OC)cc3)C(=O)C2=CN1Cc1ccco1 (stereo not drawn),.,?,.,29.9,.,-1.2,.,.,.,.
CN(C)c1ccc(C(=O)NC2CCCCN(Cc3cccc(Cl)c3)C2=O)cc1 (stereo not drawn),.,.,-0.3,.,.,.,.,.,.,.
O=C(NCc1ccc(Cl)cc1)C(=O)c1c[nH]c2ccccc12,-0.8,28.7,2.9,-88.9*,-2.7,0.0,-18.0,96.7*,-31.0,97.8*
Cc1cccc(CSc2nnc(-c3ccco3)o2)c1,-1.1,-4.3,-1.1,-90.7*,0.6,3.1,-2.7,97.5*,-10.3,97.7*
Cc1csc(NC(=O)C2(C)CCN2C(=O)C(C)C)c1C#N (stereo not drawn),.,.,.,.,.,3.4,.,.,.,.
CSc1nnc(-c2ccccc2)o1,-5.7,-2.1,-0.1,?,0.9,1.1,-1.2,10.2,8.4,7.6
Nc1cc(Oc2ccc(Cl)cc2Cl)nc(N)n1,0.9,-3.9,-1.5,-95.0*,0.4,0.3,9.4,98.6*,-15.2,99.3*
CCN(CC)S(=O)(=O)c1ccc(NC(=O)Cn2cnc3ccccc3c2=O)cc1,-1.0,-4.3,-3.2,-94.2*,0.1,-2.1,23.1,98.8*,12.7,99.2*
CCOC(=O)N1CCN(C(=O)C[C@H]2C[C@@]3(C(=O)OC)C(=C[C@H](COCc4ccccc4)O[C@@H]3C)N(CCC3=CCCCC3)C2=O)CC1,.,.,-4.6,.,0.6,.,.,.,.,.
CCC(C(=O)Nc1c(C)cccc1C)n1c(-c2ccc(=O)[nH]c2)nc2ccccc21 (stereo not drawn),.,.,0.5,.,-0.7,.,.,.,.,.
COC(=O)N/N=C/c1ccc(Oc2ccccc2)cc1,-0.1,18.8,1.4,-85.3*,-1.6,1.1,23.3,94.7*,35.7,95.5*
Cc1ccc(Cl)cc1-c1cc(C(=O)NCc2cc(C(F)(F)F)cc(C(F)(F)F)c2)[nH]n1,.,.,-4.0,.,-0.8,-0.6,.,.,.,.
CCc1ccc(NC(=O)CCc2ccc(CC)o2)cc1,-6.2,-2.7,1.5,?,-0.5,0.3,20.4,72.9,-10.3,88.0*
Cc1cccc(C(C)C)c1NC(=O)CSc1cccc[n+]1[O-],.,.,-3.3,.,1.1,0.2,.,.,.,.
C[C@H]1Cn2cnc(C(=O)N(C)Cc3ccccc3)c2C(=O)N1,.,.,-4.8,.,-0.9,.,.,.,.,.
CCc1ccc(CCC(=O)Nc2ccc(C)c(C)c2)o1,-0.3,19.2,1.8,-87.0*,-3.1,1.6,3.9,93.2*,-27.9,95.8*
CCCc1ccc(S(=O)(=O)N(C)S(=O)(=O)c2ccc(F)cc2)cc1,4.7,-9.8,-1.3,?,2.7,-0.3,44.9,45.7,25.8,99.4*
O=C1c2ccccc2C(=O)N1CCCCCCc1ccccc1,.,.,0.4,.,-0.4,2.1,.,.,.,.
C#CCSc1nc(-c2cccs2)ccc1C#N,1.4,-9.3,-0.8,21.5,0.6,2.3,.,.,.,.
COc1ccc(C(=O)Cn2nnc(-c3ccccc3F)n2)cc1,-1.8,0.0,1.2,-86.0*,-1.9,0.9,25.1,94.9*,-2.9,96.9*
CC(=O)N1CCN(c2ccc(N3CCN(Cc4ccccc4)[C@H](C)C3)c(C)c2)[C@H](C)C1,.,.,-4.0,.,-1.8,.,.,.,.,.
CCOC(=O)c1cccc(NC(=O)Cn2nc(C)n3cccc3c2=O)c1,0.7,-0.7,-2.7,-97.3*,-3.8,0.9,21.6,99.6*,12.4,99.8*
SMILES,HSP90 refold inh,HSF1 inh,SMARCA2 activ,AI-2 QS mod,PG9 Ab binder,FXN GAA850 act,JMH597 growth,BB721 lum counter,BB721 growth rt,AI-2 QS JMH597
COc1cc(OC)c(-c2nc3ccccc3s2)cc1OC,-3.5,-2.3,-1.6,33.1,-0.9,3.2,.,.,.,.
C=CCN=C1NC(c2ccccc2C(F)(F)F)C(C(=O)OC)=C(C)N1Cc1cccc(C(F)(F)F)c1 (stereo not drawn),.,.,-1.2,.,-1.1,.,.,.,.,.
CC(=O)c1ccc(NC(=O)CCc2ccc(C)o2)cc1,-1.8,8.6,-1.4,-88.1*,1.4,1.4,-2.5,94.7*,-15.8,96.4*
COc1cccc(OCc2nc(-c3cccc([N+](=O)[O-])c3)no2)c1,2.5,9.8,-1.8,-83.4*,-0.8,2.0,13.6,86.3*,-20.6,93.0*
CN(C)[C@H]1CCN(c2ccc3c(c2)OCCCN(C2CC2)S3(=O)=O)C1,.,.,-3.1,.,.,.,.,.,.,.
CCC(C(=O)Nc1c(C)cc(C)cc1C)N1CCCCCC1 (stereo not drawn),3.9,-6.0,-1.8,-85.4*,-1.3,-0.2,-7.8,2.0,-0.8,3.6
Cc1cccc(-c2nnc(SCc3ccccc3)o2)c1,-3.4,12.7,2.4,-89.0*,-0.5,3.2,42.8,96.1*,?,97.0*
C=C1C(=O)C23C(O)C1CCC2C12COC3(O)C(O)C1C(C)(C)CCC2O (stereo not drawn),.,.,4.6,.,0.6,-2.0,.,.,.,.
COc1cc(/C=N\NC(=O)CC#N)ccc1OC/C=C/c1ccccc1,-0.2,4.8,-2.2,9.6,0.6,0.0,.,.,.,.
CC(C)c1ccc(/C=N/NC(=O)C2CCCC2)cc1,-4.1,26.7,3.1,?,-1.8,6.1,-1.5,91.4*,3.9,92.4*
OC(c1ccccc1)(c1ccccc1)C1CCN(CCCOc2cccc(C(F)(F)F)c2)CC1,.,.,-9.2,.,-3.4,.,.,.,.,.
Cc1ccc(NS(=O)(=O)c2ccc(-c3coc(C)n3)cc2)c(Cl)c1,.,.,-3.5,.,0.5,0.9,.,.,.,.
